Compound activity: PubChem, National Center for Advancing Translational Sciences (NCATS)
Hits are enriched below; roughly 18% of the tested compounds scored in any of these assays.
IL-1B inflam inh – inflammasome signaling inhibition, IL-1 beta readout; 4.7% of 360,000 active; activity change, % at 57.5 µM; THP-1 LPS/ATP IL-1B secretion, AlphaLISA, 16 h; hits give low values; in the data active means activity change below about -50%; inconclusive means mostly about -30% to -49%
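Secreted IL-1B measured by AlphaLISA bead assay after 16 h compound exposure of THP-1 cells; compounds (final up to 57.5 uM) added 1 h before LPS (250 ng/mL) and ATP (1.25 mM) stimulation; lower signal means less secretion.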
TGFb SMAD3 inh – blocks TGF-b signaling; 1.2% of 410,000 active; AID 588855; HepG2 CAGA-GFP TGF-b/SMAD3 reporter, GFP fluorescence, 18 h; TGF-beta stimulated, 500 pg/mL final; Potency, µM (titrated, usually from 46.1 µM), usual class: inhibitors; further: nearly all actives have a fitted effect of over 65% in size
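GFP signal (ex488/em500-530) from TGF-beta-stimulated HEPG2 CAGA-GFP cells, 500 pg/mL final, 18 h at 37 degrees C in DMEM plus 1% FBS, normalized to unstimulated and DMSO-stimulated controls.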
DT40 TDP1 no CPT – qHTS for Inhibitors of human tyrosyl-DNA phosphodiesterase 1 (TDP1): qHTS in cells in absence of CPT | DT40 Tdp1-/- hTDP1 cells, no CPT, ATP luminescence, 48 h | Potency, µM (highest dose often 46.2 µM), actives largely listed as inhibitors | 15% of 420,000 active; further: nearly all actives have a fitted effect of over 55% in size
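Growth kinetics read by CellTiter-Glo luminescence after ≥48 hr at 37 °C. Cells: DT40 Tdp1-/- stably carrying human TDP1, 400 per well, compound exposure in the absence of CPT (DMSO vehicle).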
TDP1 inh – TDP1 (human) enzyme inhibition | Q9NUW8 | recombinant TDP1, AlphaScreen DNA substrate cleavage | Potency, µM (series often up to 130 µM), most hits filed as inhibitors | 0.28% of 350,000 active; further: nearly all actives have a fitted effect of over 40% in size
Target sequence (Q9NUW8 whole entry, looked up): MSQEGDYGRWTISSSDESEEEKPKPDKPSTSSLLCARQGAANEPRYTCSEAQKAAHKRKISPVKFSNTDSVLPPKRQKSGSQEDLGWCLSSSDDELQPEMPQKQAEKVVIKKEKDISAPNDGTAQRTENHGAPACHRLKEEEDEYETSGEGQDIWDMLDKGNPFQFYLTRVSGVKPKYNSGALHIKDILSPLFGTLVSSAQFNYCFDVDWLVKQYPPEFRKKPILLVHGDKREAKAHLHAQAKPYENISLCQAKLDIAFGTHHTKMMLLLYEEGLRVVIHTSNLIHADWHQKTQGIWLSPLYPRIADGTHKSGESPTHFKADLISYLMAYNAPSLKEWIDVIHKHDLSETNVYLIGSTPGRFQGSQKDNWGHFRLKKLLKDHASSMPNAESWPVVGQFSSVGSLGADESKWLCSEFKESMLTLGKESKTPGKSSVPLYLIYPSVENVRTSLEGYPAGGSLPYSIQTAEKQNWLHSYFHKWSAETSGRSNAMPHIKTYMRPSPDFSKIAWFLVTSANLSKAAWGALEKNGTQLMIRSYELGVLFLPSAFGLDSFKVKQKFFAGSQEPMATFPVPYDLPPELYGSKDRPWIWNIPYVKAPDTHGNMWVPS
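Recombinant human Tdp1 (E. coli-expressed, 1 nM final) preincubated with compounds 15 min at room temperature, then 5'-biotin/3'-phosphotyrosine-FITC DNA substrate (15 nM final) added for 5 min. AlphaScreen beads (10 ug/ml final) added 10 min; cleavage lowers signal.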
TDP1 cell CPT – growth inhibition of DT40 Tdp1-/-;hTDP1 cells with camptothecin (screen for TDP1 inhibitors) | chicken DT40 Tdp1-/-;hTDP1 cells + 20 nM CPT, ATP luminescence, 48 h | Potency, µM (doses to about 46.2 µM), actives largely listed as inhibitors | 12% of 420,000 active | AID 686979; further: nearly all actives have a fitted effect of over 55% in size
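Cell growth measured by CellTiter-Glo luminescence after a minimum 48 h, 37 C compound exposure with 20 nM CPT in Tdp1-knockout DT40 cells stably expressing hTDP1, seeded 400/well; qHTS titration format.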
HepG2 tox – counter-screen for TGF-b inhibitors: cytotoxicity in HepG2 cells; Potency, µM (series often up to 46.1 µM), most hits filed as cytotoxic; HepG2 CAGA-GFP viability, ATP luminescence, 18 h; 0.76% of 410,000 active
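CellTiter-Glo luminescence gave cytotoxicity after 18 hours at 37 degrees C. The cells were HepG2 CAGA-GFP in 1% FBS DMEM, stimulated with 500 pg/mL TGF-beta after compound addition. %Activity was normalised to no-cell wells (complete cell-killing) and DMSO (no toxicity), and curves were fitted and classified.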
Large screens that a line does not name were inactive. Unless noted, the call rests on the fitted dose curve; in most records, active means well fitted curve in the direction sought with a large enough effect; inconclusive means small, poorly fitted or top-dose-only effect, or another doubt; inactive means no such curve, though single readings can be large; an effect the other way counts as inactive or inconclusive.

CCC(=O)N1CCc2cc(Br)cc(S(=O)(=O)N3CCCC(C(=O)N(C)c4ccc(Br)cc4)C3)c21 (configuration not stated)	TGFb SMAD3 inh inconclusive, DT40 TDP1 no CPT inconclusive, TDP1 cell CPT 18µM (no result: IL-1B inflam inh)
Cc1cc(Cl)ccc1C(O)c1ncc(-c2ccc3ccccc3c2)[nH]1 (configuration not stated)	TGFb SMAD3 inh inconclusive, DT40 TDP1 no CPT inconclusive, TDP1 cell CPT inconclusive (no result: TDP1 inh)
CC(C)(C)c1ccc(/C=C(\c2nc3ccccc3[nH]2)S(=O)(=O)c2ccccc2)cc1	IL-1B inflam inh -95.5, TGFb SMAD3 inh 15.8µM, DT40 TDP1 no CPT inconclusive, TDP1 cell CPT 23.1µM (no result: TDP1 inh)
Cn1nnnc1Sc1ncnc2scc(-c3cc4ccccc4o3)c12	TGFb SMAD3 inh 2.51µM, HepG2 tox 4.47µM (no result: IL-1B inflam inh, DT40 TDP1 no CPT, TDP1 cell CPT)
Cc1ccc(CNC(=O)CSc2nc(=O)n3ccccc3n2)cc1	none
COc1ccccc1OCCN1CSC(=S)N(C)C1	IL-1B inflam inh -107, TGFb SMAD3 inh inconclusive, DT40 TDP1 no CPT 1.8µM, TDP1 cell CPT 1.2µM
c1ccc(CN2CCN(c3nc4ccccc4s3)CC2)cc1	none (no result: TDP1 inh)
O=C(Cc1cccs1)Nc1cccc(-c2nc3cc4ccccc4cc3[nH]2)c1	IL-1B inflam inh -97, TGFb SMAD3 inh 11µM, DT40 TDP1 no CPT 13µM, TDP1 cell CPT 26µM
O=C(Nc1ccccc1)NC1CCCCNC1=O (configuration not stated)	none
CCN1CCN(C(CCc2ccccc2)C(=O)NC2CCCCC2)CC1 (configuration not stated)	none (no result: TDP1 inh)
C=CCn1cc(C(=O)c2cc(Br)ccc2O)cc(C#N)c1=O	DT40 TDP1 no CPT inconclusive, TDP1 cell CPT 18.4µM
Cc1oc(-c2ccc(Cl)cc2)nc1CS(=O)CC(=O)NCc1ccccn1 (configuration not stated)	none
CCOc1ccc(OCCCC(=O)Nc2cc(S(=O)(=O)N3CCOCC3)ccc2N2CCOCC2)cc1	TDP1 cell CPT inconclusive (no result: TDP1 inh)
O=C(NC(NC(=S)N1CCOCC1)C(Cl)(Cl)Cl)c1ccc(Cl)cc1 (configuration not stated)	TGFb SMAD3 inh inconclusive, DT40 TDP1 no CPT 4.1µM, TDP1 cell CPT 3.7µM
CN1CCN(C(c2ccc(F)cc2)c2nnnn2Cc2cccs2)CC1 (configuration not stated)	IL-1B inflam inh inconclusive
O=S(=O)(N(Cc1ccccc1)[C@H](CO)Cc1ccccc1)N(Cc1ccccc1)[C@H](CO)Cc1ccccc1	DT40 TDP1 no CPT inconclusive, TDP1 cell CPT inconclusive
Cc1ccc(-c2nnc(Nc3ccc(Br)cc3)c3ccccc23)cc1S(=O)(=O)N1CCN(C)CC1	DT40 TDP1 no CPT 18µM, TDP1 cell CPT 12µM (no result: IL-1B inflam inh)
O=C1c2ccccc2C(=Nc2ccccc2)C1c1cccc(Br)c1 (configuration not stated)	DT40 TDP1 no CPT inconclusive, TDP1 cell CPT 10µM
COc1ccc(/C=C/C(=O)c2c(OC)cc(O)cc2OC)cc1	none (no result: IL-1B inflam inh, TGFb SMAD3 inh, DT40 TDP1 no CPT, TDP1 cell CPT, HepG2 tox)
Cc1ccc(C(=O)Nc2nc(-c3nnn(-c4cccc(C(F)(F)F)c4)c3C)ns2)cc1	DT40 TDP1 no CPT 4.1µM, TDP1 cell CPT 3.3µM (no result: IL-1B inflam inh)
CCCCOc1cccc(C(=O)N(Cc2ccc(Br)o2)C2CCS(=O)(=O)C2)c1 (configuration not stated)	TGFb SMAD3 inh inconclusive, DT40 TDP1 no CPT 16µM, TDP1 cell CPT 18µM (no result: IL-1B inflam inh)
COc1ccccc1N1CCN(C(=S)Nc2ccc(S(=O)(=O)N3CCOCC3)cc2)CC1	IL-1B inflam inh inconclusive, TGFb SMAD3 inh inconclusive, DT40 TDP1 no CPT 15µM, TDP1 cell CPT 18µM (no result: TDP1 inh)
O=C(NCc1ccc2c(c1)CCO2)Nc1cccc(C(F)(F)F)c1	DT40 TDP1 no CPT inconclusive
CCc1ccccc1NS(=O)(=O)c1ccc2c(c1)OCC(C(=O)N1CCCC1)O2 (configuration not stated)	DT40 TDP1 no CPT inconclusive, TDP1 cell CPT inconclusive (no result: IL-1B inflam inh)
CC(C)C[C@H]1CNC(=S)N1CC1CCCN1C[C@H](Cc1ccc(O)cc1)N1C[C@H](Cc2ccccc2)N(CC2CCCCCC2)C1=S (some centres not stated)	TGFb SMAD3 inh inconclusive, DT40 TDP1 no CPT 21µM, TDP1 cell CPT inconclusive (no result: TDP1 inh)
COC(=O)CCCCCN1C(=O)NC(c2ccccc2)C(C(=O)OCc2ccccc2)=C1C (configuration not stated)	DT40 TDP1 no CPT 16µM, TDP1 cell CPT 21µM
O=C(c1ccc(Cl)c([N+](=O)[O-])c1)N(Cc1cccc(Cl)c1)C1CCS(=O)(=O)C1 (configuration not stated)	IL-1B inflam inh -93, DT40 TDP1 no CPT inconclusive, TDP1 cell CPT inconclusive
O=C(CCS(=O)(=O)c1cccc2nonc12)Nc1ccc(Br)cc1	DT40 TDP1 no CPT inconclusive
COc1ccccc1NC(=O)c1cc(C(=O)Nc2ccccc2OC)n(C)n1	DT40 TDP1 no CPT inconclusive, TDP1 cell CPT inconclusive (no result: TDP1 inh)
Cc1ccc(S(=O)(=O)CC(=O)N2CCN(c3ccc([N+](=O)[O-])cc3)CC2)cc1	DT40 TDP1 no CPT inconclusive, TDP1 cell CPT 13µM
CNc1c(NS(=O)(=O)c2cc(OC)ccc2OC)c(=O)oc2ccccc12	none
COc1ccc(S(=O)(=O)Nc2cc(S(=O)(=O)N3CCOCC3)ccc2OC)cc1	none
CCCCCCCCN1C(=O)[C@H](CC(=O)N2CCCCC2)C[C@@]2(C(=O)OC)CC(C)(C)CC=C12	DT40 TDP1 no CPT 6.5µM, TDP1 cell CPT 8.2µM (no result: TGFb SMAD3 inh, TDP1 inh, HepG2 tox)
COc1ccc(C(CNc2ccc(S(=O)(=O)N3CCN(C)CC3)cc2[N+](=O)[O-])N(C)C)cc1 (configuration not stated)	DT40 TDP1 no CPT 20.6µM
CCCCCN(C(=O)CCC(=O)OCC(=O)Nc1cccc(CC)c1)c1c(N)n(CCCC)c(=O)[nH]c1=O	none (no result: TDP1 inh)
COc1cccc(N2CCN(S(=O)(=O)c3cc(-c4cc(C)no4)ccc3C)CC2)c1	TGFb SMAD3 inh inconclusive, DT40 TDP1 no CPT 18.4µM, TDP1 cell CPT inconclusive (no result: IL-1B inflam inh)
COc1cccc(C(N)c2nc(-c3csc4ccccc34)cs2)c1 (configuration not stated)	TGFb SMAD3 inh inconclusive, DT40 TDP1 no CPT 2.9µM, TDP1 cell CPT 3.7µM (no result: TDP1 inh)
CCOC(=O)C1=C(N)Oc2cc(O)ccc2C1c1cccc(Cl)c1 (configuration not stated)	TGFb SMAD3 inh 20µM, DT40 TDP1 no CPT inconclusive, TDP1 cell CPT inconclusive
